Data on 15 sequences can be found in publication PMC11006913.

Where a chain is given by its changes, count along the chain named.

Holding throughout (test): PBM; 200 nM protein, PBS
Conditions in all cases: dsDNA, one strand shown

Test [1] has as its target HOXC9 (Homo sapiens, UniProt P31274 178-260, K195R).
Test [2] concerns the target HOXC9 (Homo sapiens, UniProt P31274 178-260).
Test [3] addresses HOXC9 (Homo sapiens, UniProt P31274 178-260, R193K).
The target of test [4] is HOXC9 (Homo sapiens, UniProt P31274 178-260, R222W).
Chain of HOXC9 (Homo sapiens, UniProt P31274 178-260, R222W) (P31274 178-260 R222W): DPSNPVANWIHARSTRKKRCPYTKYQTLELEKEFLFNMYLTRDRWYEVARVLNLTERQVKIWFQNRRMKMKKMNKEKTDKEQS
The target of test [5] is T1, PAX4 (Homo sapiens, UniProt O43316 9-242, R200K).
T1 sequence: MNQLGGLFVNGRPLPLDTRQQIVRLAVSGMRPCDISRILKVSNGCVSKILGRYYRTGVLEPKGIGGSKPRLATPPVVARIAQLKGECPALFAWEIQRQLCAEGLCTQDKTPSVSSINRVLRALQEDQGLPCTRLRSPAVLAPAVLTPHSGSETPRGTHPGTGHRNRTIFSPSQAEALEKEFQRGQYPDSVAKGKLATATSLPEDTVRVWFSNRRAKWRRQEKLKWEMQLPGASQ

Test [6] has as its target T2, PAX4 (Homo sapiens, UniProt O43316 9-242, F177V).
T2 sequence: T1 sequence with F169V, K192R

Test [7] deals with T3, PAX4 (Homo sapiens, UniProt O43316 9-242, F177Y).
T3 sequence: T1 sequence with F169Y, K192R

Test [8] addresses ALX3 (Homo sapiens, UniProt O95076 139-225, N203Q).
Test [9] has as its target ALX3 (Homo sapiens, UniProt O95076 139-225).
The target of test [10] is ALX3 (Homo sapiens, UniProt O95076 139-225, L168Q).
Chain of ALX3 (Homo sapiens, UniProt O95076 139-225, L168Q) (O95076 139-225 L168Q): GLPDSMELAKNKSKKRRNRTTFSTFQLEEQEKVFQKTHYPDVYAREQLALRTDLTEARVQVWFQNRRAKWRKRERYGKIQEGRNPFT
In test [11] the target is ALX3 (Homo sapiens, UniProt O95076 139-225, L168V).
Chain of ALX3 (Homo sapiens, UniProt O95076 139-225, L168V) (O95076 139-225 L168V): as the sequence (O95076 139-225 L168Q) above, with Q30V counted along it
In test [12] the target is ALX3 (Homo sapiens, UniProt O95076 139-225, N203S).
Chain of ALX3 (Homo sapiens, UniProt O95076 139-225, N203S) (O95076 139-225 N203S): as the sequence (O95076 139-225 L168Q) above, with Q30L, N65S counted along it
In test [13] the target is HOXC10 (Homo sapiens, UniProt Q9NYD6 254-340).
Chain of HOXC10 (Homo sapiens, UniProt Q9NYD6 254-340) (Q9NYD6 254-340): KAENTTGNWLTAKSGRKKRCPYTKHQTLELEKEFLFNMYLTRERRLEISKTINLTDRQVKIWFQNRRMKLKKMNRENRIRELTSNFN
Test [14] concerns the target HOXC10 (Homo sapiens, UniProt Q9NYD6 254-340, K271E).
In test [15] the target is HOXD13 (Homo sapiens, UniProt P35453 263-343, T313R).
Chain of HOXD13 (Homo sapiens, UniProt P35453 263-343, T313R) (P35453 263-343 T313R): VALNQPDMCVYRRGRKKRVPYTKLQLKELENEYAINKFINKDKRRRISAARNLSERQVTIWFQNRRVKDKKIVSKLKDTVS
For test [16], the target named is HOXD13 (Homo sapiens, UniProt P35453 263-343).
Chain of HOXD13 (Homo sapiens, UniProt P35453 263-343) (P35453 263-343): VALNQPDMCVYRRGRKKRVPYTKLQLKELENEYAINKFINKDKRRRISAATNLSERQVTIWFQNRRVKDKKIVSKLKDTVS
Test [17] concerns the target HOXD13 (Homo sapiens, UniProt P35453 263-343, T313A).

Chain of HOXC10 (Homo sapiens, UniProt Q9NYD6 254-340, K271E) (Q9NYD6 254-340 K271E): as the sequence (Q9NYD6 254-340) above, with K18E counted along it
Chain of ALX3 (Homo sapiens, UniProt O95076 139-225) (O95076 139-225): as the sequence (O95076 139-225 L168Q) above, with Q30L counted along it
Chain of ALX3 (Homo sapiens, UniProt O95076 139-225, N203Q) (O95076 139-225 N203Q): as the sequence (O95076 139-225 L168Q) above, with Q30L, N65Q counted along it
Chain of HOXC9 (Homo sapiens, UniProt P31274 178-260, K195R) (P31274 178-260 K195R): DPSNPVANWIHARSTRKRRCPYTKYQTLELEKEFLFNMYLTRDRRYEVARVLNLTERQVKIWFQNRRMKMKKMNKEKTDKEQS
Chain of HOXC9 (Homo sapiens, UniProt P31274 178-260) (P31274 178-260): as the sequence (P31274 178-260 R222W) above, with W45R counted along it
Chain of HOXC9 (Homo sapiens, UniProt P31274 178-260, R193K) (P31274 178-260 R193K): as the sequence (P31274 178-260 R222W) above, with R16K, W45R counted along it
Chain of HOXD13 (Homo sapiens, UniProt P35453 263-343, T313A) (P35453 263-343 T313A): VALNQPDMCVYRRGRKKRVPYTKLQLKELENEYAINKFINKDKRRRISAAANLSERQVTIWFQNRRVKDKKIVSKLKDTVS

For the sequence CGGGGGTC, the binding signal with HOXC9 [1] was 9.59 upbm affinity estimate (log intensity, higher = more binding, comparable within an allelic series); with HOXC9 [2], 9.65 upbm affinity estimate (log intensity, higher = more binding, comparable within an allelic series); with HOXC9 [3] it was 9.62 upbm affinity estimate (log intensity, higher = more binding, comparable within an allelic series); in the test with HOXC9 [4], 9.59 upbm affinity estimate (log intensity, higher = more binding, comparable within an allelic series).

Consider GTGGGGGA, for which the binding signal is 9.34 upbm affinity estimate (log intensity, higher = more binding, comparable within an allelic series) in the test with PAX4 [5]; 9.35 upbm affinity estimate (log intensity, higher = more binding, comparable within an allelic series) in the test with PAX4 [6]; 9.43 upbm affinity estimate (log intensity, higher = more binding, comparable within an allelic series) with PAX4 [7].

CCCTTGCG: the binding signal in the test with ALX3 [8] was 7.69 upbm affinity estimate (log intensity, higher = more binding, comparable within an allelic series); with ALX3 [9], 7.65 upbm affinity estimate (log intensity, higher = more binding, comparable within an allelic series); with ALX3 [10], 7.59 upbm affinity estimate (log intensity, higher = more binding, comparable within an allelic series); with ALX3 [11], 7.6 upbm affinity estimate (log intensity, higher = more binding, comparable within an allelic series); with ALX3 [12], 7.67 upbm affinity estimate (log intensity, higher = more binding, comparable within an allelic series).

ATTAATCA: the binding signal with PAX4 [5] was 11.6 upbm affinity estimate (log intensity, higher = more binding, comparable within an allelic series); in the test with ALX3 [8], 8.54 upbm affinity estimate (log intensity, higher = more binding, comparable within an allelic series); with ALX3 [9], 12.3 upbm affinity estimate (log intensity, higher = more binding, comparable within an allelic series); in the test with PAX4 [7] it was 11 upbm affinity estimate (log intensity, higher = more binding, comparable within an allelic series); in the test with ALX3 [10], 10.2 upbm affinity estimate (log intensity, higher = more binding, comparable within an allelic series); with ALX3 [11], 9.65 upbm affinity estimate (log intensity, higher = more binding, comparable within an allelic series). In addition, the binding signal with ALX3 [12] was 8.61 upbm affinity estimate (log intensity, higher = more binding, comparable within an allelic series).

On to CCTGCCCC, for which the binding signal is 9.03 upbm affinity estimate (log intensity, higher = more binding, comparable within an allelic series) with PAX4 [5]; 9.07 upbm affinity estimate (log intensity, higher = more binding, comparable within an allelic series) with PAX4 [6]; 9 upbm affinity estimate (log intensity, higher = more binding, comparable within an allelic series) with PAX4 [7].

Turning to CAGGGTCC, the binding signal in the test with HOXC10 [13] is 10 upbm affinity estimate (log intensity, higher = more binding, comparable within an allelic series); with HOXC10 [14], 10 upbm affinity estimate (log intensity, higher = more binding, comparable within an allelic series).

As for CGGGGGGA, the binding signal in the test with HOXD13 [15] is 8.99 upbm affinity estimate (log intensity, higher = more binding, comparable within an allelic series); in the test with HOXD13 [16], 9.17 upbm affinity estimate (log intensity, higher = more binding, comparable within an allelic series); with HOXD13 [17], 9.29 upbm affinity estimate (log intensity, higher = more binding, comparable within an allelic series).

Turning to CGCTGGCC, the binding signal in the test with PAX4 [5] is 8.99 upbm affinity estimate (log intensity, higher = more binding, comparable within an allelic series); with ALX3 [8], 7.62 upbm affinity estimate (log intensity, higher = more binding, comparable within an allelic series); in the test with PAX4 [6] it was 9.1 upbm affinity estimate (log intensity, higher = more binding, comparable within an allelic series); with ALX3 [9], 7.39 upbm affinity estimate (log intensity, higher = more binding, comparable within an allelic series); with PAX4 [7], 9.14 upbm affinity estimate (log intensity, higher = more binding, comparable within an allelic series); with ALX3 [10], 7.58 upbm affinity estimate (log intensity, higher = more binding, comparable within an allelic series). In addition, the binding signal in the test with ALX3 [11] was 7.61 upbm affinity estimate (log intensity, higher = more binding, comparable within an allelic series); in the test with ALX3 [12], 7.65 upbm affinity estimate (log intensity, higher = more binding, comparable within an allelic series).

For the sequence GCAGGGCC, the binding signal in the test with HOXC10 [13] was 10 upbm affinity estimate (log intensity, higher = more binding, comparable within an allelic series); with HOXC10 [14], 10 upbm affinity estimate (log intensity, higher = more binding, comparable within an allelic series).

In the case of AGACCAGC, the binding signal was 9.14 upbm affinity estimate (log intensity, higher = more binding, comparable within an allelic series) in the test with PAX4 [5]; 9.23 upbm affinity estimate (log intensity, higher = more binding, comparable within an allelic series) in the test with PAX4 [6]; 9.22 upbm affinity estimate (log intensity, higher = more binding, comparable within an allelic series) with PAX4 [7].

For CGGGACCA, the binding signal with HOXC10 [13] was 10.1 upbm affinity estimate (log intensity, higher = more binding, comparable within an allelic series); with HOXC10 [14] it was 10.1 upbm affinity estimate (log intensity, higher = more binding, comparable within an allelic series).

Consider GAGCCGGC, for which the binding signal with HOXC10 [13] was 10 upbm affinity estimate (log intensity, higher = more binding, comparable within an allelic series); in the test with ALX3 [8] it was 7.82 upbm affinity estimate (log intensity, higher = more binding, comparable within an allelic series); with HOXC10 [14] it was 9.91 upbm affinity estimate (log intensity, higher = more binding, comparable within an allelic series); with ALX3 [9], 7.87 upbm affinity estimate (log intensity, higher = more binding, comparable within an allelic series); in the test with ALX3 [10] it was 7.74 upbm affinity estimate (log intensity, higher = more binding, comparable within an allelic series); in the test with ALX3 [11], 7.7 upbm affinity estimate (log intensity, higher = more binding, comparable within an allelic series). Moreover, the binding signal with ALX3 [12] is 7.79 upbm affinity estimate (log intensity, higher = more binding, comparable within an allelic series).

As to GCTGCGCC, the binding signal was 7.68 upbm affinity estimate (log intensity, higher = more binding, comparable within an allelic series) with ALX3 [8]; 7.52 upbm affinity estimate (log intensity, higher = more binding, comparable within an allelic series) with ALX3 [9]; 7.66 upbm affinity estimate (log intensity, higher = more binding, comparable within an allelic series) in the test with ALX3 [10]; 7.62 upbm affinity estimate (log intensity, higher = more binding, comparable within an allelic series) with ALX3 [11]; 7.7 upbm affinity estimate (log intensity, higher = more binding, comparable within an allelic series) in the test with ALX3 [12].

Consider ACCCCCGT, for which the binding signal is 7.64 upbm affinity estimate (log intensity, higher = more binding, comparable within an allelic series) with ALX3 [8]; 7.58 upbm affinity estimate (log intensity, higher = more binding, comparable within an allelic series) with ALX3 [9]; 7.58 upbm affinity estimate (log intensity, higher = more binding, comparable within an allelic series) with ALX3 [10]; 7.57 upbm affinity estimate (log intensity, higher = more binding, comparable within an allelic series) with ALX3 [11]; 7.61 upbm affinity estimate (log intensity, higher = more binding, comparable within an allelic series) with ALX3 [12].

As for CCCCCGTA, the binding signal with ALX3 [8] was 7.68 upbm affinity estimate (log intensity, higher = more binding, comparable within an allelic series); with ALX3 [9], 7.71 upbm affinity estimate (log intensity, higher = more binding, comparable within an allelic series); with ALX3 [10], 7.65 upbm affinity estimate (log intensity, higher = more binding, comparable within an allelic series); in the test with ALX3 [11] it was 7.65 upbm affinity estimate (log intensity, higher = more binding, comparable within an allelic series); with ALX3 [12], 7.65 upbm affinity estimate (log intensity, higher = more binding, comparable within an allelic series).
